This is an account of results in PubChem BioAssay (NCATS).

A number with no mark means an inactive call. Inconclusive results are not listed. Activity calls are given as the source filed them. Unless noted, calls follow the shape of the dose curve; as a rule, active = well fitted curve in either direction with a large enough effect (not every such curve was filed as active); inconclusive = small, poorly fitted or top-dose-only effect, or another doubt; inactive = flat fitted curve, though single readings scatter.

Assay [1] concerns the target Lysosomal acid glucosylceramidase (Homo sapiens) (UniProt P04062). In words: Glucocerebrosidase-p2 (AID 348; in the data active = potency below about 10 µM; also: potency is read from the fitted curve at half-maximal effect). The settings on record: purified GBA, blue fluorogenic substrate, 40 min. In short, it runs like this:
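Compounds titrated from 0.6 nM upwards against 0.2 nM enzyme in pH 5.9 citric acid/KH2PO4, taurocholate, tween-20; blue fluorogenic substrate 80 uM, 40 min room temperature, stopped and read Ex 365/Em 440 for AC50.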

The nature of assay [2]: AP1 Signaling Pathway (AID 357). Also: % is scaled to controls: 0 for no effect and ±100 for the full control effect. To be noted: ME-180 AP-1-bla reporter, EGF-induced, beta-lactamase ratio, 5 h; at 7.69 µM (top of the series) unless noted. In short, it runs like this: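 Titration-series screen for positive or negative modulators of EC50 EGF-induced signaling in ME-180 cells carrying an AP-1-driven beta-lactamase reporter. After 5 hours at 37 degrees Celsius, CCF4 460nm/530nm emission ratio gave %Activity; AC50 values derived.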

In assay [3] the target is Cytochrome P450 1A2 (Homo sapiens) (UniProt P05177). In words: p450-cyp1a2 (AID 410; calls by dose curve; also: potency is read from the fitted curve at half-maximal effect;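 as to activity change, negative = inhibition: -100% = full effect of reference inhibitor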). To be noted: recombinant CYP1A2, luciferin-ME demethylation, luminescence; series mostly up to 11.4 µM. In short, it runs like this: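 Luminescent readout of luciferin formed from Luciferin-ME by human CYP1A2; data normalized against complete inhibition by 57 uM furafylline. Enzyme 20nM, substrate 100uM at Km, 100mM KPO4 buffer, 60 min reaction at room temperature.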

Assay [4] can be described thus: NFAT Signaling Pathway (AID 444).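 Also: carbachol stimulus at about its EC50 of 1 µM final; % is scaled to controls: 0 for no effect and ±100 for the full control effect.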 The settings on record: Jurkat NFAT-bla M1, carbachol, beta-lactamase ratio, 5 h; at 7.69 µM (top of the series) unless noted. In short, it runs like this:
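Jurkat cells with NFAT-driven β-lactamase reporter and co-expressed M1 receptor, stimulated with carbachol (final 1 uM, ~EC50), compound titration, 5 h at 37 °C. CCF4 loaded 1 h at RT; 460/530 nm ratio gave %activity and AC50.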

Assay [5] is described as follows: Stat Signaling Pathway (AID 446).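 Also: ME-180 cervical cancer cells given 40 pM IL-6 alongside compound; SIE-controlled beta-lactamase reporter measured as 460/530 nm FRET emission ratio; % is scaled to controls: 0 for no effect and ±100 for the full control effect.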 The settings on record: ME-180 (cervical carcinoma) SIE beta-lactamase reporter, IL-6 stimulated, 5 h; at 7.69 µM (top of the series) unless noted. The essentials: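 IL-6/STAT signaling read in ME-180 cells via an SIE beta-lactamase reporter. Stimulus was 40 pM IL-6 (its AC50) for 5 hrs, so both activation and inhibition register.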
For assay [6], the target named is Glucocorticoid receptor (Homo sapiens) (UniProt P04150). The assay is described as follows: GR-GFP Redistribution (AID 450;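 active = compounds whose dose series gives a full or clear partial fitted curve of increased nuclear translocation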; also: potency is read from the fitted curve at half-maximal effect). To be noted: U2OS GR-GFP nuclear translocation, laser cytometry, 2 h.
Assay [7] shares this target. In words: GR-EFC Redistribution (AID 451; calls by dose curve; also: potency is read from the fitted curve at half-maximal effect). To be noted: CHO-K1 GR-EFC translocation, beta-gal luminescence, 2 h. The essentials:
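CHO-K1 cells expressing nuclear EA and GR-ED fragments of b-gal; compounds titrated up to 46 uM final, 2 h at 37 C. GR nuclear translocation read as complemented b-gal luminescence after 1 h RT detection.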

Assay [8] addresses Mitogen-activated protein kinase 10 (Mus musculus) (UniProt Q61831). In words: JNK3 AlphaScreen Assay (AID 530).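 Also: kinase came from lysate of stimulated human HepG2 cells; signal reports phosphorylation of biotinylated GST-cJun 1-79 at Ser73 with 10 µM ATP; % is scaled to controls: 0 for no effect and ±100 for the full control effect.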 To be noted: JNK3 lysate, c-Jun phosphorylation; series mostly up to 11.4 µM. The essentials:
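Pre-activated (IL-1β/TNFα) JNK3 in HepG2 lysates phosphorylates biotin-GST-cJun(1-79), 10 uM ATP; anti-phospho-cJun(Ser73) AlphaScreen read at room temperature, pH 7.6 Tris buffer. Compounds pre-incubated 15 min as titrations.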

The target in assay [9] is 3',5'-cyclic-AMP phosphodiesterase 4B (Homo sapiens) (UniProt Q07343). In words: qHTS Assay for Inhibitors of PDE-IV (AID 607; active = well fitted activation curve with a large enough effect in the main read-out, with a control signal flat, not every such curve was filed as active; also: % of control where 0% means no effect). The settings on record: HEK293 ACTOne CNG channel cells, membrane potential fluorescence; series mostly up to 22.9 µM. In short, it runs like this:
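Live HEK293 cells with a modified cyclic nucleotide-gated (CNG) channel report intracellular cAMP via membrane-potential dye fluorescence (ex 535/em 590 nm). Endogenous PDE-IV was targeted. Compounds were tested at up to 22.9 uM final; RO 20-1724 100 uM served as control.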

Chain of 3',5'-cyclic-AMP phosphodiesterase 4B (Homo sapiens) (Q07343 whole entry, looked up): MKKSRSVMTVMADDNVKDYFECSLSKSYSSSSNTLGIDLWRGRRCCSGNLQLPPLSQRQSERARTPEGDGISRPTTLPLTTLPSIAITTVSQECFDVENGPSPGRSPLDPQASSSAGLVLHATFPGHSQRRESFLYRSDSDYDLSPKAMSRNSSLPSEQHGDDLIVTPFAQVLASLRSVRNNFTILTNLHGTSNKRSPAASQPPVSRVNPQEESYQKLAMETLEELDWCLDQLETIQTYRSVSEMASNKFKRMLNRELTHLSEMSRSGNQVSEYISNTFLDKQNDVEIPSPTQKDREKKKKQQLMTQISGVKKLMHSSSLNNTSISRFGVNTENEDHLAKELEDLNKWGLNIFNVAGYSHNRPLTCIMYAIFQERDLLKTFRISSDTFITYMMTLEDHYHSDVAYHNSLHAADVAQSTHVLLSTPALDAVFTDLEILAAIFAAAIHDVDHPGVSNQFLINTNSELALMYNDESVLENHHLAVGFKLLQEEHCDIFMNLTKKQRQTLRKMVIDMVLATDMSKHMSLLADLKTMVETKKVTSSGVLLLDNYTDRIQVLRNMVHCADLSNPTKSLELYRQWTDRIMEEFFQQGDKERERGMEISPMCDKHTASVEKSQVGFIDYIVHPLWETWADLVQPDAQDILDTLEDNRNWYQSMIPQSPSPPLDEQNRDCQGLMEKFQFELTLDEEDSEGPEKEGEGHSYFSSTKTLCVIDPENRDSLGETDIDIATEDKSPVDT
Chain of Glucocorticoid receptor (Homo sapiens) (P04150 whole entry, looked up): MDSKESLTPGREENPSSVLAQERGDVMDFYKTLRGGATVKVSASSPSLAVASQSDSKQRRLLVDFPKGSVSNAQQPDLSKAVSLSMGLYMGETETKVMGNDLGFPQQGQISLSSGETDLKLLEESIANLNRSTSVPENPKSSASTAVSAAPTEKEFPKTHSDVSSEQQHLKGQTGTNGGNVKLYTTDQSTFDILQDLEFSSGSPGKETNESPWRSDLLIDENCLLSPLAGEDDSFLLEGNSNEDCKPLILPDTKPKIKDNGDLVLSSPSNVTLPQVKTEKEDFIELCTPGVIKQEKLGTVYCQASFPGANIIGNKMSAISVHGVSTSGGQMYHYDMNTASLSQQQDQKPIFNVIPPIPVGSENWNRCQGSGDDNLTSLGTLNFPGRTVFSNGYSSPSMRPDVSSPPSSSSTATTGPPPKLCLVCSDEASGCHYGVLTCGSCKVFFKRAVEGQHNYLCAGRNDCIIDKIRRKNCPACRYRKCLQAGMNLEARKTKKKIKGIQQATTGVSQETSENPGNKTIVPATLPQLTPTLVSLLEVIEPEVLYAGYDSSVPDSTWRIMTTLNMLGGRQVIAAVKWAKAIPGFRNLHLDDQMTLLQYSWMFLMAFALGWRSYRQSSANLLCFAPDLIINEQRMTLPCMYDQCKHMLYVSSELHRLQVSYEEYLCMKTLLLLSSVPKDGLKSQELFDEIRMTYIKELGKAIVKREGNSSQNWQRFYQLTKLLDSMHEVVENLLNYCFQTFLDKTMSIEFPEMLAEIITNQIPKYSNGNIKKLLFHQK
Chain of Cytochrome P450 1A2 (Homo sapiens) (P05177 whole entry, looked up): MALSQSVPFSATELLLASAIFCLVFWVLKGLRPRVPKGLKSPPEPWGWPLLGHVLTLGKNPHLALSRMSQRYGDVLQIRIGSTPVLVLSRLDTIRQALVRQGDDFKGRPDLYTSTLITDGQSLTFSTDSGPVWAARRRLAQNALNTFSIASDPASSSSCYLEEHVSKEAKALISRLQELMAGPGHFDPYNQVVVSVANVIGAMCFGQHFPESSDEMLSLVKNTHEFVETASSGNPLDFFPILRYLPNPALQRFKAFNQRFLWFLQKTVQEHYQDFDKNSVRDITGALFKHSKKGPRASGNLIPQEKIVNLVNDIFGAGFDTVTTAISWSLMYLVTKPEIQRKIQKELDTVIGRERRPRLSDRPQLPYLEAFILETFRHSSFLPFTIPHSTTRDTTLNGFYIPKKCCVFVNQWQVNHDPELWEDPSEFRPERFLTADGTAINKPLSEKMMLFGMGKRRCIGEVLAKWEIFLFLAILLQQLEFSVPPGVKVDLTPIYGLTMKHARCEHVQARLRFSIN
Chain of Lysosomal acid glucosylceramidase (Homo sapiens) (P04062 whole entry, looked up): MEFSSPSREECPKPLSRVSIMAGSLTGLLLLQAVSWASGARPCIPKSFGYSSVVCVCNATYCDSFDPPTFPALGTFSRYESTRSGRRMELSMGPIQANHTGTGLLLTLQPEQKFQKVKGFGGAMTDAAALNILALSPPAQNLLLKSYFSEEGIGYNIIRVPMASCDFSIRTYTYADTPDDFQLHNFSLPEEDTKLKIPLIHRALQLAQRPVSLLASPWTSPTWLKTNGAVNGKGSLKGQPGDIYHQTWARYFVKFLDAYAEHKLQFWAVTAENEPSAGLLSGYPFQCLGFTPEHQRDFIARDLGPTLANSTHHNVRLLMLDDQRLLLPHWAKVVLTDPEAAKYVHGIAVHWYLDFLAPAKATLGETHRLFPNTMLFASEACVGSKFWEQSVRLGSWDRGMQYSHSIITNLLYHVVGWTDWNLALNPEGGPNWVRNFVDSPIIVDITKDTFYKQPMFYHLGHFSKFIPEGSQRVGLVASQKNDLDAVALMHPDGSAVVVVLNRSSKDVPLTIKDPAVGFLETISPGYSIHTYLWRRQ

Turning to `Cc1ccc(/C(C#N)=C/c2cccc([N+](=O)[O-])c2)cc1`, the Potency in assay [1] was over 11.4 µM; in assay [3], 3.98 µM (active); in assay [6], over 46 µM; in [7], over 9.22 µM. Besides, the figures for the activity change, negative = inhibition in assay [2] and in assay [4] were 15.2% and -0.124%, respectively. Moreover, in assay [5], the activity, negative = inhibition is 11.8%. In addition, the Potency entry in assay [8] and in assay [9] was “inactive” in each case.
On to `CCN=C(N)CSS(=O)(=O)O`, for which the Potency in assay [1] is over 11.4 µM; in assay [6] it was over 46 µM; in [7], over 9.22 µM. For the same molecule, the activity change, negative = inhibition is 9.8% in assay [2] and -7.3% in [4]. Moreover, the Potency result in [3], in assay [8] and in assay [9] was “inactive” each time. For the same molecule, the activity, negative = inhibition in assay [5] is -20%.
With `CN(C)CCCCN1CCc2c(n(C)c3ccccc23)C1=O`, the Potency is over 11.4 µM in [1], over 46 µM in assay [6] and over 9.22 µM in assay [7]. Further, the activity change, negative = inhibition in [2] is 14%; in [3], -14.1% [at 2.29 µM]; in assay [4], 5.6%. Further, the activity, negative = inhibition in [5] was 3.15%. The Potency result in assay [8] and in assay [9] was “inactive” throughout.
Turning to `CC(C)NCC[C@@H](O)c1cc2ccccc2o1`, the Potency in assay [1] was over 11.4 µM; in assay [6] it was over 46 µM; in assay [7], over 9.22 µM. The activity change, negative = inhibition in [2] was -15%; in assay [3], -2.1% [at 2.29 µM]; in [4], -2.7%. Further, the activity, negative = inhibition in [5] is 9.58%. The Potency result in [8] and in assay [9] was “inactive” throughout.
Regarding `NCCNC(=S)S`, the Potency in assay [1] is 9.83 µM (active); in assay [6], over 46 µM; in assay [7], over 9.22 µM. The values for the activity change, negative = inhibition in assay [2], in [3] and in assay [4] were 3.85%, -13.2% [at 2.29 µM] and -0.808%, respectively. In addition, in assay [5], the activity, negative = inhibition is -0.434%. Moreover, the Potency result in assay [8] and in assay [9] was “inactive” each time.
For the molecule `CN(C)S(=O)(=O)Nc1ccccn1`, the Potency in assay [1] was over 11.4 µM; in [6], over 46 µM; in assay [7] it was over 9.22 µM. In addition, the activity change, negative = inhibition in assay [2] was 2.01%; in [4], 17.9%. For the same molecule, the Potency entry in assay [3], in assay [8] and in assay [9] was “inactive” throughout. Besides, the activity, negative = inhibition in assay [5] was 8.85%.
On to `Oc1cccnc1CN1CCCCC1`, for which the Potency was over 11.4 µM in assay [1], over 46 µM in assay [6] and over 9.22 µM in assay [7]. In addition, the activity change, negative = inhibition in assay [2] is -3.72%; in [4], 11.7%. Further, the Potency result in [3], in [8] and in [9] was “inactive” each time. Moreover, the activity, negative = inhibition in assay [5] was 16.8%.
In the case of `O=C(O)c1cc(N=Cc2ccccc2O)cc(C(=O)O)c1`, the Potency in assay [1] was over 11.4 µM; in assay [6] it was over 46 µM; in [7], over 9.22 µM. Also, the activity change, negative = inhibition was -3.29% in assay [2] and 17.2% in [4]. Besides, the Potency result in assay [3], in assay [8] and in [9] was “inactive” each time. Besides, the activity, negative = inhibition in assay [5] was -4.46%.
Consider `N[C@H](C(=O)O)[C@@H](O)c1cnc[nH]1`, for which the Potency was over 11.4 µM in assay [1], over 46 µM in assay [6] and over 9.22 µM in [7]. The activity change, negative = inhibition in assay [2] was 6.1%; in [4], -4.22%. Further, the Potency entry in assay [3], in assay [8] and in assay [9] was “inactive” each time. Moreover, the activity, negative = inhibition in [5] is 2.54%.
On to `C[N+]1(CCCC[N+]2(C)CCCCCCC2)CCCCCCC1`, for which the values for the Potency in [1], in [6] and in assay [7] were over 11.4 µM, over 46 µM and over 9.22 µM, respectively. Moreover, the activity change, negative = inhibition was 0.612% in assay [2], -10.4% [at 2.29 µM] in assay [3] and -24.9% in assay [4]. Further, in assay [5], the activity, negative = inhibition was -6.69%. In addition, the Potency entry in [8] and in [9] was “inactive” throughout.
As for `CC(C)(CC(=O)Nc1ccccc1)C(=O)O`, the Potency in [1] was over 11.4 µM; in [6], over 46 µM; in assay [7], over 9.22 µM. In addition, the activity change, negative = inhibition in assay [2] was -3.37%; in assay [4] it was -4.05%. In addition, the Potency entry in assay [3], in [8] and in assay [9] was “inactive” each time. Moreover, in [5], the activity, negative = inhibition is 2.37%.
On to `N#CCCn1c(=O)c(-c2ccccc2)nc2cnc(Oc3cccc(Cl)c3)nc21`, for which the Potency in [1] was over 11.4 µM; in assay [3], 2.51 µM (active); in assay [6] it was over 9.22 µM; in assay [7], over 46 µM. The activity change, negative = inhibition is -25.4% in assay [2] and -23.9% in assay [4]. The activity, negative = inhibition in [5] is -4.6%. In addition, the Potency result in [8] and in [9] was “inactive” each time.
As for `O=C(O)C12CC3(C(=O)O)CC(C(=O)O)(CC(C(=O)O)(C1)C3=O)C2=O`, the Potency is over 11.4 µM in [1], over 46 µM in [6] and over 9.22 µM in [7]. Moreover, the activity change, negative = inhibition in assay [2] was -2.38%; in assay [3] it was -4.3% [at 2.29 µM]; in assay [4], 6.84%. Besides, in [5], the activity, negative = inhibition is 4.13%. For the same molecule, the Potency result in assay [8] and in [9] was “inactive” throughout.
Consider `Cc1ncc(CN=Cc2ccc(Cl)cc2)c(N)n1`, for which the Potency in [1] was over 11.4 µM; in assay [3], 5.01 µM (active); in assay [6] it was over 46 µM; in assay [7] it was over 9.22 µM. The activity change, negative = inhibition is -0.312% in assay [2] and 23.1% in assay [4]. Further, the activity, negative = inhibition in [5] was 3.08%. For the same molecule, the Potency result in assay [8] and in assay [9] was “inactive” each time.
